Screens (PubChem BioAssay)
Compounds with a hit are over-represented: about 6.6% of the library has one in this group of screens.
HT1080-NT tox: kills 2HG-producing HT-1080-NT fibrosarcoma cells. Potency, µM (titrated, usually from 46.1 µM), for the others: at the highest dose activity, negative = less viability, usual class: cytotoxic. HT-1080-NT fibrosarcoma viability, CellTiter-Glo ATP luminescence, 48 h. hit rate 1.6% among 360,000. AID 686970;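 note: NT is the 2HG producing partner of a matched IDH1 knockdown line; 0% = DMSO-treated cells and -100% = media-only wells without cells; nearly all actives have a fitted effect of over 55% in size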
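A 48-hour cytotoxicity screen used HT-1080-NT cells plated 2 hours before compound delivery. ATP-based CellTiter-Glo luminescence measured viability, normalized to DMSO and no-cell controls.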
TGFb SMAD3 inh: blocks TGF-b signaling; HepG2 CAGA-GFP TGF-b/SMAD3 reporter, GFP fluorescence, 18 h; TGF-beta stimulated, 500 pg/mL final; Potency, µM (titrated, usually from 46.1 µM), without a hit: at the highest dose activity, negative = inhibition, most hits filed as inhibitors; hit rate 1.2% among 410,000; note: % is set by controls: 0 for no effect and ±100 for the full control effect; nearly all actives have a fitted effect of over 65% in size
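HEPG2 CAGA-GFP, 1000 cells/well; 2 h settle, 37 C; cpd via pin tool; TGF-b 500 pg/mL final; 18 h, 37 C; GFP imaging ex488/em500-530; %Activity normalised to -TGF-b and +DMSO controls; CRC fit, curve class.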
KB-3-1 cytotox: kills parental KB-3-1 adenocarcinoma cells | Potency, µM (titrated, usually from 46.1 µM), most hits filed as cytotoxic | KB-3-1 viability, CellTiter-Glo ATP luminescence, 72 h | hit rate 1.4% among 400,000; note: % is set by controls: 0 for no effect and ±100 for the full control effect; nearly all actives have a fitted effect of over 60% in size
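KB-3-1 cells, DMEM (no phenol red) + 10% FBS; compound by pin transfer, 72 h, 37 °C. Readout: CellTiter-Glo luminescence after 10 min. Data normalized, curve-fitted.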
KB-V1 cytotox: KB-V1 MDR subline cytotoxicity | KB-V1 MDR cells viability, CellTiter-Glo, 72 h | Potency, µM (titrated, usually from 46.1 µM), actives largely listed as cytotoxic | hit rate 3.4% among 400,000 | AID 1347076; note: % is set by controls: 0 for no effect and ±100 for the full control effect; nearly all actives have a fitted effect of over 60% in size
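Drug-selected KB-V1 cells, grown in DMEM lacking phenol red with 10% FBS, receive compound titrations; after three days at 37 degrees C, surviving cell ATP is quantified by CellTiter-Glo luminescence and responses normalized and curve-fitted.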
HT1080 IDH1KD tx: kills HT-1080 cells with IDH1 knockdown; Potency, µM (titrated, usually from 46.1 µM), for inactives: top-dose activity, negative = toxicity, most hits filed as cytotoxic; HT-1080 IDH1 knockdown viability, ATP luminescence, 48 h; AID 686971; hit rate 2% among 360,000;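 note: 0% = DMSO wells and -100% = cell-free medium wells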
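After a 2 h attachment period, IDH1KD HT-1080 cells took pin-transferred compound for 48 h at 37 °C; ATP-based luminescence after 10 min room-temperature reagent incubation reported viability.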
HepG2 tox-1: kills HepG2 cells in TGF-b inhibitor counter-screen | HepG2 CAGA-GFP viability, ATP luminescence, 18 h | Potency, µM (titrated, usually from 46.1 µM), without a hit: top-dose activity change, negative = cytotoxicity, actives largely listed as cytotoxic | hit rate 0.76% among 410,000 | AID 588856
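CellTiter-Glo luminescence gave cytotoxicity after 18 hours at 37 degrees C. The cells were HepG2 CAGA-GFP in 1% FBS DMEM, stimulated with 500 pg/mL TGF-beta after compound addition. %Activity was normalised to no-cell wells (complete cell-killing) and DMSO (no toxicity), and curves were fitted and classified.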
TGFb CAGA inh: TGF-b pathway inhibition, cherry-pick retest. Potency, µM (series often up to 46.1 µM), inactives show top-dose activity, negative = inhibition, hits mostly inhibitors. shares compounds with TGFb SMAD3 inh. AID 720534. hit rate 63% among 1,600. HepG2 CAGA-GFP TGF-b reporter, GFP fluorescence, 18 h; cells stimulated with TGF-beta, 500 pg/mL; note: % is set by controls: 0 for no effect and ±100 for the full control effect; nearly all actives have a fitted effect of over 65% in size
HepG2 tox-2: toxic to HepG2 cells in TGF-b counterscreen. shares compounds with TGFb SMAD3 inh. HepG2 CAGA-GFP viability, ATP luminescence, 18 h; cells stimulated with TGF-beta, 500 pg/mL. Potency, µM (series often up to 46.1 µM), for the others: top-dose activity, negative = cytotoxicity, actives largely listed as inhibitors. hit rate 27% among 1,600; note: % is set by controls: 0 for no effect and ±100 for the full control effect; nearly all actives have a fitted effect of over 70% in size
CCL64 TGFb inh: TGF-b inhibition, CCL64 orthogonal assay. shares compounds with TGFb SMAD3 inh. CCL64 CAGA-GFP reporter, TGF-b stimulated, GFP fluorescence, 18 h. Potency, µM (highest dose often 46.1 µM), inactives show at the highest dose activity, negative = inhibition, actives largely listed as inhibitors. hit rate 41% among 1,600. AID 720536; note: nearly all actives have a fitted effect of over 65% in size
COP TGFb inh: blocks TGF-b signaling in HepG2 COP reporter; shares compounds with TGFb SMAD3 inh; HepG2 COP-GFP TGF-b reporter, GFP fluorescence, 18 h; cells stimulated by added recombinant TGF-beta; Potency, µM (top dose mostly 46.1 µM), inactives show at the top dose activity, negative = inhibition, hits mostly inhibitors; hit rate 3% among 1,600; note: nearly all actives have a fitted effect of over 70% in size
Active calls of the source: *; i = inactive; ? = inconclusive; . = not tested or not shown; ! = repeats disagree. Calls come from the whole dose curve; as a rule, active = well fitted curve in the direction sought with a large enough effect; inconclusive = small, poorly fitted or top-dose-only effect, or another doubt; inactive = no such curve, though single readings can be large; an effect the other way counts as inactive or inconclusive. Potency is the fitted concentration of half-maximal effect.

SMILES	HT1080-NT tox	TGFb SMAD3 inh	KB-3-1 cytotox	KB-V1 cytotox	HT1080 IDH1KD tx	HepG2 tox-1	TGFb CAGA inh	HepG2 tox-2	CCL64 TGFb inh	COP TGFb inh
O=[N+]([O-])c1cc2c(c3cccnc13)COCO2	0.2%	?	i	?	-19.4%	-4.8%	18.4µM*	-25.1%	6.6%	2.0%
COc1ccc(C(=O)/C(C#N)=N/Nc2cccc([N+](=O)[O-])c2)cc1	?	10µM*	?	5.8µM*	23.1µM*	-19.1%	5.17µM*	?	8.2µM*	46.0%
COc1ccccc1-c1noc(-c2ccc(N3CCOCC3)c([N+](=O)[O-])c2)n1	.	-1.1%	i	i	.	-3.8%	.	.	.	.
COc1cccc(/C=N/Nc2ncnc(Cl)c2N)c1O	8.2µM*	7.08µM*	?	?	4.11µM*	-26.6%	?	11.6µM*	5.17µM*	56.9%
Cc1ccccc1NC(=O)c1ccc(Nc2c([N+](=O)[O-])cc([N+](=O)[O-])c3ccccc23)cc1	-17.3%	?	i	16.4µM*	-7.7%	-19.7%	?	-18.5%	2.3%	-0.8%
COc1cc(C(=O)c2cocc2C(=O)c2ccc3c(c2)OCO3)cc(OC)c1OC	1.3µM*	?	?	1.16µM*	1.64µM*	4.3%	-10.4%	1.2%	-15.1%	-13.8%
COc1ccc(N2CCN(c3ccc(-c4nc(-c5ccccc5C)no4)cc3[N+](=O)[O-])CC2)cc1	.	-19.0%	i	?	.	-9.3%	.	.	.	.
OCC1OC(n2cnc3c(NCc4ccccc4O)ncnc32)C(O)C1O (stereo not drawn)	13µM*	1.78µM*	?	10.3µM*	9.2µM*	-70.8%	1.16µM*	4.11µM*	?	45.4%
Cc1ccccc1-c1nc(C(N)=O)c2c(n1)n(-c1ccc3c(c1)OCO3)c(=O)n2C	.	?	i	i	.	-14.1%	.	.	.	.
CN(C)c1ncnc2c1ccn2C1OC(CO)C(O)C1O (stereo not drawn)	4.11µM*	0.224µM*	0.82µM*	?	2.59µM*	0.126µM*	0.231µM*	1.3µM*	6.51µM*	25.0%
O=C(O)c1cc(-c2ccc(-c3c(-c4ccc5c(c4)OCO5)noc3-c3ccsc3)cc2)nc2ccccc12	14.6%	?	i	i	-4.7%	-23.4%	16.4µM*	?	18.4µM*	71.4%
CN(C(=O)c1ccc2c(c1)N(Cc1ccc(F)cc1)C(=O)c1ccccc1S2(=O)=O)C1CCCCC1	.	?	i	i	.	-20.8%	.	.	.	.
Oc1ccc(C[C@H]2CNC(=S)N2C[C@H]2CCCN2C[C@H](Cc2ccccc2)N2C[C@H](Cc3ccc(O)cc3)N(CCc3ccccc3)C2=S)cc1	14.6µM*	7.08µM*	?	i	18.4µM*	2.2%	6.51µM*	?	3.66µM*	48.1%
Cc1onc(-c2ccccc2Cl)c1C(=O)NCc1nnnn1-c1ccc(F)c(F)c1	-0.5%	0.6%	i	?	-8.1%	-8.0%	.	.	.	.
COc1ccc(Cl)cc1S(=O)(=O)Nc1ccc2[nH]c(=O)[nH]c2c1	.	-1.7%	.	.	.	-28.4%	.	.	.	.
Cc1ccc(S(=O)(=O)N2C3CC(c4ccccc4)N(S(=O)(=O)c4cccc(Cl)c4)CC3C(=O)C[C@H]2c2ccccc2)cc1 (stereo partly drawn)	14.7%	.	i	?	8.9%	.	.	.	.	.
COc1ccc(NC(=O)CN(C)Cc2c(F)cccc2Cl)cc1S(=O)(=O)N1CCCCC1	12.3%	2.8%	i	?	16.9%	4.9%	.	.	.	.
CCc1cccc(NC(=O)c2cc3c(=O)n(Cc4ccc(OC)cc4)ccc3nc2C)c1	.	?	i	i	.	-5.5%	.	.	.	.
CCCC(=O)NC(c1ccc(Cl)cc1)c1ccc2cccnc2c1O (stereo not drawn)	?	?	?	?	?	-20.2%	?	?	5.17µM*	27.9%
N#Cc1nc(-c2cccs2)oc1NCCc1ccccc1	-0.8%	-9.0%	i	i	-4.5%	-19.8%	.	.	.	.
c1ccc(Sc2ncnc3ccccc23)cc1	-25.8%	10µM*	i	i	?	-35.6%	10.3µM*	?	?	39.5%
Cc1ccc(Nc2nc(-c3c(C)nc4ccccn34)cs2)cc1	0.0103µM*	10µM*	0.0206µM*	0.164µM*	?	-34.5%	2.59µM*	?	1.3µM*	1.6%
Cc1cccc(NC(=O)Nc2cccc(C#N)c2)n1	-11.3%	?	?	?	-4.4%	-48.4%	.	.	.	.
Oc1ccc(C[C@H]2CNC(=S)N2CC2CCCN2C[C@H](Cc2ccc(O)cc2)N2C[C@H](Cc3ccc(O)cc3)N(CC3CCCCCC3)C2=S)cc1 (stereo partly drawn)	?	7.94µM*	20.6µM*	?	?	-10.5%	16.4µM*	?	3.26µM*	13.3%
CCOC(=O)c1c(NC(C)=O)c2c3c(sc2n1Cc1cccc(Cl)c1)CCCC3	.	.	.	.	.	1.7%	.	.	.	.
O=C(c1ccc(Cl)c(Cl)c1)N1CCC(=O)N(C(COCc2ccc(Cl)cc2)Cc2ccccc2)CC1 (stereo not drawn)	-16.0%	10µM*	?	?	?	-28.4%	20.6µM*	?	?	18.0%
Cc1ccc(CNC(=O)CN2N=C(c3ccccc3)CCC2=O)cc1	.	-0.6%	i	i	.	1.7%	.	.	.	.
Cc1ccc(NC(=S)/N=C(\N)Nc2nc(C)c3cc(C)ccc3n2)c(C)c1	-12.2%	10µM*	i	?	?	-30.6%	4.61µM*	-25.8%	?	14.9%
